For 6 compounds, composite z-score, z-score and composite Z-score results are on record in PubChem BioAssay.

Assay [1] deals with Human papillomavirus type 1a protein E7 (residues 44-93). The experiment in a line: HPV1a E7 fragment binders on microarrays, primary screen, biochemical, small-molecule microarray, residues 44-93, 635 nm fluorescence (AID 1108).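 Note: E7 fragment applied at 1 µg/mL in TBST for 1 h at 4 C; score combines spot fluorescence with its signal to noise ratio.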 The following applies: small-molecule microarray binding, fluorescence 635 nm; higher = more signal.
Assay [2] can be described thus: modulators of HCV replicon luciferase signal, primary screen, HCV replication inhibitor project, Huh7 cells, luciferase reporter (AID 1109).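 Note: huh7 hepatoma cells harbouring a luciferase neomycin HCV replicon reporter; luciferase luminescence as measure of HCV replicon replication; test concentration not given here.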 Particulars: 48 h, higher = more signal. Background: Replicon systems follow genome replication, usually without infectious particles.
The target in assay [3] is Left-right determination factor 2 (Homo sapiens) (UniProt O00292). The experiment in a line: LEFTY2 binders on small-molecule microarrays, primary screen, biochemical, small-molecule microarray, 635 nm fluorescence scan (AID 1110). The following applies: LEFTY2 binding, higher = more signal.
Assay [4] concerns the target Calmodulin-1 (Homo sapiens) (UniProt P0DP23). The experiment in a line: CALM1 binders on microarrays, EGTA buffer, profiling panel, biochemical, small-molecule microarray, Cy5-labelled CALM1 (AID 1111).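 Note: labelled calmodulin applied in Tris saline Tween buffer holding calcium plus EGTA and DTT.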 Particulars: Cy5-CALM1 binding fluorescence, higher = more signal.
For assay [5] the target is unchanged. The assay can be described thus: calcium-bound CALM1 binders on microarrays, profiling panel, artefact control for SMM control-protein annotation, biochemical, small-molecule microarray, Cy5-labelled CALM1, plus calcium (AID 1112).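 Note: score merges spot fluorescence with signal to noise from triplicate slides.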 Particulars: Cy5-CALM1 binding fluorescence, higher = more signal.
Assay [6] is described as follows: small-molecule microarray binders of probe aWnt5a, primary screen, biochemical, biotinylated probe, 635/667 nm fluorescence (AID 1113).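 Note: score merges 667 nm fluorescence intensity with signal-to-noise per printed feature.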 The following applies: higher = more signal.
Assay [7] is described as follows: small-molecule microarray binders of probe aShh, primary screen, biochemical, biotinylated probe, 635/667 nm fluorescence (AID 1114).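 Note: probe is biotin-labelled aShh protein from a stem cell growth factor screen; measures binding of labelled protein to compounds printed on the slide; score merges feature fluorescence at 667 nm with signal-to-noise.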 Particulars: higher = more signal.
The nature of assay [8]: small-molecule microarray binders of probe aNog, primary screen, biochemical, biotinylated probe, 635/667 nm fluorescence (AID 1115).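 Note: probe is biotinylated aNog protein used at 0.15 µg/mL for 1 h at 4 C; z-score combines 667 nm fluorescence of each spot with its signal to noise.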 Particulars: higher = more signal.
The target in assay [9] is Torsin-1A-interacting protein 1 (Homo sapiens) (UniProt Q5JTV8). The experiment in a line: LAP1 binders from COS7 cell lysate, primary screen, small-molecule microarray, 635/667 nm fluorescence (AID 1116). The following applies: COS7-hLAP1 lysate binding, 635 nm fluorescence, higher = more signal.
In assay [10] the target is Alpha-bungarotoxin (Bungarus multicinctus) (UniProt P60615). The assay can be described thus: alpha-bungarotoxin binders on microarray, profiling panel, artefact control for SMM control protein annotation, biochemical, small-molecule microarray, Alexa647 label, 635/667 nm fluorescence (AID 1117). Particulars: alpha-BTX-A647 binding fluorescence, higher = more signal.
The next assay concerns the target Albumin (Bos taurus) (UniProt P02769). The experiment in a line: bovine serum albumin binders on microarray, profiling panel, artefact control for SMM control protein annotation, biochemical, small-molecule microarray, Alexa647 label, 635/667 nm fluorescence (AID 1118).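 Note: score merges 667 nm emission intensity and signal-to-noise per printed compound spot.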 The following applies: BSA-A647 binding, fluorescence 635 nm, higher = more signal.
The nature of assay [11]: small-molecule microarray binders of probe aXIP, primary screen, biochemical, NeuroSMM set, 635/667 nm fluorescence (AID 1119).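 Note: probe is the protein aXip251-270 applied at 1 µg/mL to compound-printed slides; binding of probe to printed compounds measured as 667 nm fluorescence plus signal to noise.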 Particulars: higher = more signal, called active from +8 up or from −8 down.
The nature of assay [12]: small-molecule binders of probe aNOTCH3, primary screen, biochemical, small-molecule microarray, 635/667 nm fluorescence (AID 1120).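 Note: probe is a biotin-tagged antibody raised against NOTCH3 rather than NOTCH3 protein; score merges spot fluorescence near 667 nm with spot signal to noise.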 Particulars: higher = more signal.
Assay [13] is described as follows: small-molecule binders of probe aNOTCH2, primary screen, biochemical, small-molecule microarray, 635/667 nm fluorescence (AID 1121).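 Note: score merges feature fluorescence read at 667 nm with its signal to noise.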 The following applies: higher = more signal.
Assay [14] has as its target Carbonic anhydrase 2 (Homo sapiens) (UniProt P00918). The assay can be described thus: CAII small-molecule binders, profiling panel, biochemical, small-molecule microarray, Alexa647-labelled CAII (AID 1122). Particulars: CAII-A647 binding fluorescence, higher = more signal.
A short description of assay [15]: COS7 lysate on small-molecule microarray, probe aHis, 635 nm (AID 1123).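 Note: z-score combines 667nm fluorescence intensity with signal-to-noise per printed compound spot.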 Particulars: COS7 cell lysate, fluorescence, higher = more signal.
Assay [16] is described as follows: compound binding in COS7 lysate, probe aLAP1, primary screen, cell lysate, small-molecule microarray (AID 1124).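 Note: lysate comes from COS7 cells expressing LAP1 and is applied at 0.3 µg/mL; score merges spot fluorescence near 667 nm with signal-to-noise over triplicate slides.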 The following applies: probe aLAP1, fluorescence, higher = more signal.
Another assay has as its system Sam68 (KHDRBS1). The assay can be described thus: Sam68 small-molecule binders, primary screen, biochemical, small-molecule microarray, 635 nm fluorescence (AID 1125).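 Note: score merges 667 nm channel intensity with signal to noise over triplicate slides.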 The following applies: small-molecule microarray binding, higher = more signal.
The test system of assay [17] is Chordin-like protein 2 (CHRDL2). The experiment in a line: CHRDL2 small-molecule binders, primary screen, biochemical, small-molecule microarray, 635 nm fluorescence (AID 1126).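 Note: printed compound slides probed with Chrdl2 protein at 4 µg/mL for 1 h at 4 C; score merges 667 nm emission intensity with signal to noise over three replicate slides.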 The following applies: small-molecule microarray binding, fluorescence 635 nm; higher = more signal.
In assay [18] the target is Concanavalin-A (Canavalia ensiformis) (UniProt P02866). The assay can be described thus: ConA small-molecule binders, primary screen, artefact control for SMM control protein annotation, biochemical, small-molecule microarray, Alexa647 label, 635 nm (AID 1127).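 Note: z combines 667 nm emission intensity with signal-to-noise across three replicate slides.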 Particulars: ConA-A647 binding fluorescence, higher = more signal.

Activity calls are given as the source filed them.

Sequence of Alpha-bungarotoxin (Bungarus multicinctus) (P60615 whole entry, looked up): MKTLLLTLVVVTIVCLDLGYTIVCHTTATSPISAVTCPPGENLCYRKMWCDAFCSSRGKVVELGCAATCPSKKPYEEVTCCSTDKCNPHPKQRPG
Sequence of Torsin-1A-interacting protein 1 (Homo sapiens) (Q5JTV8 whole entry, looked up): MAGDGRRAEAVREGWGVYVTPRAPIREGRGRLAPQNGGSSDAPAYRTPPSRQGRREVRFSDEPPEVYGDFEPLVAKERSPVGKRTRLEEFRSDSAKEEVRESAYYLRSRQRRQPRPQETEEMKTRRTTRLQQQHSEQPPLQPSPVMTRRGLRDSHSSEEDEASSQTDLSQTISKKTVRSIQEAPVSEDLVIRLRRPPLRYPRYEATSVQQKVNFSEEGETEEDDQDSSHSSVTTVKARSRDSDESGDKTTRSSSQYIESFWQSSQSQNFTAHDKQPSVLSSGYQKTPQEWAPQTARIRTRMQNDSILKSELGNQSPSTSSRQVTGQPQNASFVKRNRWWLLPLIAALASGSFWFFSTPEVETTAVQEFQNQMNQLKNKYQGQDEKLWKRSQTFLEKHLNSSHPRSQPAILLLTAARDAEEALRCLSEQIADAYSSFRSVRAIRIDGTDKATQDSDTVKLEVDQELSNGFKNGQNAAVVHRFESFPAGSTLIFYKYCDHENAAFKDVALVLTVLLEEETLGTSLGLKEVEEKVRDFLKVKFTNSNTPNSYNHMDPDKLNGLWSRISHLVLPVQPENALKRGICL
Sequence of Albumin (Bos taurus) (P02769 whole entry, looked up): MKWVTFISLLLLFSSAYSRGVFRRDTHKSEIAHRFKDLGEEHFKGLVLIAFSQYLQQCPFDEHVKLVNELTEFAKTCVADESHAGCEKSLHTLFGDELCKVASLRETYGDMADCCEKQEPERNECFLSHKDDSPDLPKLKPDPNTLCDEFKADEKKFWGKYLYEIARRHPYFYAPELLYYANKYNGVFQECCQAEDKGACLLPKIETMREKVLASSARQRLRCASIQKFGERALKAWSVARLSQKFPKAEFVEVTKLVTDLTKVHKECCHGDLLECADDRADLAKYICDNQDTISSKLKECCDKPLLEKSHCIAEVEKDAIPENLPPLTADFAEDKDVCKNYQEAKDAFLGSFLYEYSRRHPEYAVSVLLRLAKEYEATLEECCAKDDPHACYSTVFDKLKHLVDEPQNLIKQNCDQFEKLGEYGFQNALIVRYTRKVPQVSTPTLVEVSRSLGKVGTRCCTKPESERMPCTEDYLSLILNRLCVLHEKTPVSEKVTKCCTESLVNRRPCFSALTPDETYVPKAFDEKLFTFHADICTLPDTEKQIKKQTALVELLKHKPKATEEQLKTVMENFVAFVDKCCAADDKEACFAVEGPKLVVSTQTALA
Sequence of Concanavalin-A (Canavalia ensiformis) (P02866 whole entry, looked up): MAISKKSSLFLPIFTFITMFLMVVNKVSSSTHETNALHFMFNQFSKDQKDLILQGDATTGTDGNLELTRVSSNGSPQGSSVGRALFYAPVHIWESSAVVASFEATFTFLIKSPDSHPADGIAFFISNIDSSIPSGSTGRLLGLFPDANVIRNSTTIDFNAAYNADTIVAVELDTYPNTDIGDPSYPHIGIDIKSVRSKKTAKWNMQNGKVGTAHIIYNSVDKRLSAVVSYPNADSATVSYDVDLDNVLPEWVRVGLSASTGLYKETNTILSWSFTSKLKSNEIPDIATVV
Sequence of Left-right determination factor 2 (Homo sapiens) (O00292 whole entry, looked up): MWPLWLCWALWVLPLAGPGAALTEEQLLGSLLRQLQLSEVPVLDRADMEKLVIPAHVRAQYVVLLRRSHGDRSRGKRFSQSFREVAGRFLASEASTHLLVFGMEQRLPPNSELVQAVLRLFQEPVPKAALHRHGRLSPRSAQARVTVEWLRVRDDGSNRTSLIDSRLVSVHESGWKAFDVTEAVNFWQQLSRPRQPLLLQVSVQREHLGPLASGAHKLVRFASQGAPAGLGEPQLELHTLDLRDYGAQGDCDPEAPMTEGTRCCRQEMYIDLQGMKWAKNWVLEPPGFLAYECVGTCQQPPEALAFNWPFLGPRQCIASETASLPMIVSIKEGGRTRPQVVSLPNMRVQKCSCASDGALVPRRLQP

With `C=CCC(OC(C)=O)[C@@H]1[C@@H](N(Cc2ccc(-c3ccccc3)cc2)C(=O)c2ccc(C)cc2)c2cc(OCCCO)ccc2N1C(=O)c1ccc2ccccc2n1` (stereo not given in full), the composite z-score in [1] was -0.6; in assay [3], 0.755; in assay [4], -0.248; in assay [5], 0.24; in assay [6] it was -0.14; in [7] it was -0.181. Also, the composite z-score in assay [8] was 0.496; in [9], 0.234; in [10], -0.0983; with Albumin (Bos taurus), -0.361; in assay [12] it was 0.246; in assay [13] it was -0.0134. The composite z-score in assay [14] was 0.0144; in assay [15] it was 0.249; in assay [16], -0.446; in the assay with Sam68 (KHDRBS1), -0.44; in assay [17], 0.0539; in [18], -1.78. The compound further came in with a z-score in assay [2] of -0.41. Further, the composite Z-score in assay [11] was -0.181 (inactive).

On to `C[n+]1ccc2ccc(O)cc2c1`, for which the composite z-score in [1] is 0.642; in assay [3], 0.92; in assay [4], -0.825; in assay [5], -1.61; in [6], -0.124; in assay [7], -0.0804. The composite z-score in assay [8] was -0.323; in assay [9], 1.62; in [10], 0.273; in the assay with Albumin (Bos taurus), -0.567; in assay [12], -0.0044; in assay [13] it was -0.102. For the same compound, the composite z-score in [14] worked out at 0.596; in assay [15], 0.403; in assay [16], 0.854; in the assay on Sam68 (KHDRBS1) it was 0.14; in assay [17], 1.27; in assay [18], 0.369. The z-score in assay [2] is -0.337. For the same compound, in assay [11], the composite Z-score is -0.269 (inactive).

On to `CC[C@@H]1C=C(C(=O)O)[C@H](c2ccc(C(C)C)cc2)N1S(=O)(=O)c1ccc(C)cc1`, for which the composite z-score in assay [1] was 1.27; in assay [3], 0.615; in [4], 2.38; in assay [5] it was 0.692; in assay [6] it was 0.019; in [7], 0.519. Moreover, the composite z-score in assay [8] is -0.443; in [9] it was 2.19; in assay [10], 2.12; with Albumin (Bos taurus), 0.987; in assay [12] it was 0.42; in [13] it was 0.346. Besides, the composite z-score in assay [14] was 0.796; in assay [15], 2.85; in [16], 1.63; with Sam68 (KHDRBS1), 1.3; in assay [17], -0.557; in assay [18], 1.21. The compound also gave a z-score in assay [2] of -0.868. In addition, in assay [11], the composite Z-score was 1.1 (inactive).

For the compound `C=CCN1C(=O)[C@]2(Cc3ccccc31)N=C(c1ccc(OCCCO)cc1)O[C@@H]2c1ccccc1`, the composite z-score in assay [1] was 1.41; in assay [3], 0.319; in [4], 0.731; in assay [5], -0.313; in assay [6] it was 0.219; in [7], -0.108. Further, the composite z-score was 0.431 in assay [8]; 1.75 in assay [9]; 0.152 in assay [10]; -0.171 with Albumin (Bos taurus); 0.0562 in [12]; 0.121 in [13]. Besides, the composite z-score in assay [14] is 0.253; in assay [15], 2.37; in [16], 0.339; in the assay with Sam68 (KHDRBS1), 0.965; in assay [17], 0.569; in assay [18] it was 1.08. The z-score in assay [2] is -2.74. In assay [11], the composite Z-score is 2.13 (inactive).

For the compound `CN(C)CCCC[C@@H]1NC(=O)[C@@H]2C[C@H](C(=O)NCCCCCCN)[C@H](c3ccc(O)cc3)N2C1=O`, the composite z-score in assay [1] stood at 1.42; in assay [3], 0.984; in [4], 0.98; in assay [5] it was 1.02; in [6], 0.178; in assay [7] it was 0.584. The composite z-score in [8] was -0.172; in assay [9] it was 1.7; in [10] it was 0.629; in the assay with Albumin (Bos taurus), -0.254; in assay [12], 0.575; in assay [13], 0.271. For the same compound, the composite z-score in assay [14] amounted to 0.674; in assay [15], 1.81; in assay [16], 0.821; in the assay with Sam68 (KHDRBS1), 1.31; in [17] it was 0.808; in [18], 0.616. Besides, the z-score in assay [2] is -0.379. Besides, the composite Z-score in assay [11] is 0.142 (inactive).

In the case of `COc1ccc([Si](C)(C)[C@H]2[C@H](CCO)O[C@@]3(C(=O)N(Cc4cccc(N5C(=O)c6cccc7cccc5c67)c4)c4ccccc43)[C@@H]2C)cc1`, the composite z-score in [1] was 1.06; in [3], -0.652; in [4], 1.04; in assay [5], 0.591; in [6], 0.0618; in assay [7], 0.0121. Besides, the composite z-score was 0.741 in assay [8]; 0.116 in assay [9]; 0.621 in assay [10]; 0.577 in the assay with Albumin (Bos taurus); -0.122 in assay [12]; -0.148 in assay [13]. The composite z-score was 0.23 in assay [14]; 0.856 in [15]; 1.42 in assay [16]; 1.13 in the assay with Sam68 (KHDRBS1); -0.27 in assay [17]; 0.863 in assay [18]. Moreover, in [2], the z-score is -4.97. For the same compound, the composite Z-score in assay [11] was 0.326 (inactive).
